Experimental data published in PubChem BioAssay.

Experiments:
[1] = test system: Human papillomavirus type 1a protein E7 (residues 44-93); assay: HPV1a E7 fragment binders on microarrays, primary screen, biochemical, small-molecule microarray, residues 44-93, 635 nm fluorescence (AID 1108); conditions: small-molecule microarray binding, fluorescence 635 nm; higher = more signal;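 note: E7 fragment applied at 1 µg/mL in TBST for 1 h at 4 C; score combines spot fluorescence with its signal to noise ratio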
[2] = modulators of HCV replicon luciferase signal, primary screen, HCV replication inhibitor project, Huh7 cells, luciferase reporter (AID 1109); conditions: 48 h, higher = more signal;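 note: huh7 hepatoma cells harbouring a luciferase neomycin HCV replicon reporter; luciferase luminescence as measure of HCV replicon replication; test concentration not given here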
[3] = target: Left-right determination factor 2 (Homo sapiens) (UniProt O00292); assay: LEFTY2 binders on small-molecule microarrays, primary screen, biochemical, small-molecule microarray, 635 nm fluorescence scan (AID 1110); conditions: LEFTY2 binding, higher = more signal
Chain of Left-right determination factor 2 (Homo sapiens) (O00292 whole entry, looked up): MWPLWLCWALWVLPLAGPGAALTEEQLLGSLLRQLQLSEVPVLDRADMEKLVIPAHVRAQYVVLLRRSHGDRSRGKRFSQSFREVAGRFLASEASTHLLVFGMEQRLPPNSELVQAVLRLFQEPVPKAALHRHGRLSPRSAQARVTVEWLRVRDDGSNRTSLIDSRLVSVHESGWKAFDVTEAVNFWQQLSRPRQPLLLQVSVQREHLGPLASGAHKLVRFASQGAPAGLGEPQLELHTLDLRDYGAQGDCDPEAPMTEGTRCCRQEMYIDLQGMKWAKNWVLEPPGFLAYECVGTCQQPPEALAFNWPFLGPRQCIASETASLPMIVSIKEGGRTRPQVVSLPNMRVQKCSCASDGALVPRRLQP

[4] = target: Calmodulin-1 (Homo sapiens) (UniProt P0DP23); assay: CALM1 binders on microarrays, EGTA buffer, profiling panel, biochemical, small-molecule microarray, Cy5-labelled CALM1 (AID 1111); conditions: Cy5-CALM1 binding fluorescence, higher = more signal;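 note: labelled calmodulin applied in Tris saline Tween buffer holding calcium plus EGTA and DTT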
[5] = target: Calmodulin-1 (Homo sapiens) (UniProt P0DP23); assay: calcium-bound CALM1 binders on microarrays, profiling panel, artefact control for SMM control-protein annotation, biochemical, small-molecule microarray, Cy5-labelled CALM1, plus calcium (AID 1112); conditions: Cy5-CALM1 binding fluorescence, higher = more signal;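 note: score merges spot fluorescence with signal to noise from triplicate slides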
[6] = small-molecule microarray binders of probe aWnt5a, primary screen, biochemical, biotinylated probe, 635/667 nm fluorescence (AID 1113); conditions: higher = more signal;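 note: score merges 667 nm fluorescence intensity with signal-to-noise per printed feature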
[7] = small-molecule microarray binders of probe aShh, primary screen, biochemical, biotinylated probe, 635/667 nm fluorescence (AID 1114); conditions: higher = more signal;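 note: probe is biotin-labelled aShh protein from a stem cell growth factor screen; measures binding of labelled protein to compounds printed on the slide; score merges feature fluorescence at 667 nm with signal-to-noise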
[8] = small-molecule microarray binders of probe aNog, primary screen, biochemical, biotinylated probe, 635/667 nm fluorescence (AID 1115); conditions: higher = more signal;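 note: probe is biotinylated aNog protein used at 0.15 µg/mL for 1 h at 4 C; z-score combines 667 nm fluorescence of each spot with its signal to noise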
[9] = target: Torsin-1A-interacting protein 1 (Homo sapiens) (UniProt Q5JTV8); assay: LAP1 binders from COS7 cell lysate, primary screen, small-molecule microarray, 635/667 nm fluorescence (AID 1116); conditions: COS7-hLAP1 lysate binding, 635 nm fluorescence, higher = more signal
Chain of Torsin-1A-interacting protein 1 (Homo sapiens) (Q5JTV8 whole entry, looked up): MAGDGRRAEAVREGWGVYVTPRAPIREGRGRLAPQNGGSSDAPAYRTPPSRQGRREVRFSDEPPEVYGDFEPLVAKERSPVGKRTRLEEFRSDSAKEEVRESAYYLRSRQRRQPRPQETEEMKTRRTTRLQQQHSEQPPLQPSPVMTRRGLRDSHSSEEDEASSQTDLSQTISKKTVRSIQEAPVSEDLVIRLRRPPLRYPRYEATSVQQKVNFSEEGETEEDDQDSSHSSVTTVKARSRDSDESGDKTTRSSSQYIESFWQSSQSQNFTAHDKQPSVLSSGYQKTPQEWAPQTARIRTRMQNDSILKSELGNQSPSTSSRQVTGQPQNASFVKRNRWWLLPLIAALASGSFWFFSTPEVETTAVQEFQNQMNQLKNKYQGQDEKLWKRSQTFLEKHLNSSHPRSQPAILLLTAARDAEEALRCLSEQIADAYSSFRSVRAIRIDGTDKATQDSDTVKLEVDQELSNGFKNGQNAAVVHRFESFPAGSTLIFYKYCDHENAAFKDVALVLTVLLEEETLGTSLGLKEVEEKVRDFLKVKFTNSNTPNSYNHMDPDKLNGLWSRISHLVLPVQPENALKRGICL

[10] = target: Alpha-bungarotoxin (Bungarus multicinctus) (UniProt P60615); assay: alpha-bungarotoxin binders on microarray, profiling panel, artefact control for SMM control protein annotation, biochemical, small-molecule microarray, Alexa647 label, 635/667 nm fluorescence (AID 1117); conditions: alpha-BTX-A647 binding fluorescence, higher = more signal
Chain of Alpha-bungarotoxin (Bungarus multicinctus) (P60615 whole entry, looked up): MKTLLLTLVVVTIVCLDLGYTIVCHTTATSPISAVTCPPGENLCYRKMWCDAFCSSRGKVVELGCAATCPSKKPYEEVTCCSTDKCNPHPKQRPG

Compound | composite z-score [1] | z-score [2] | composite z-score [3] | composite z-score [4] | composite z-score [5] | composite z-score [6] | composite z-score [7] | composite z-score [8] | composite z-score [9] | composite z-score [10]
Cc1c(NC(=O)CC#N)c(=O)n(-c2ccccc2)n1C | 0.371 | -0.27 | 0.364 | 0.121 | -0.235 | -0.0944 | 0.253 | -0.434 | 0.292 | 1.08
C=CCC(OC(C)=O)[C@@H]1[C@@H](N(Cc2cc3ccccc3o2)C(=O)c2ccc(C)cc2)c2cc(OCCCO)ccc2N1C(=O)c1ccc2ccccc2c1 (stereo not given in full) | 0.0468 | -0.274 | 0.161 | -0.0375 | 0.37 | -0.0644 | 0.313 | -0.314 | 0.189 | -0.298
C=CC(COC(C)=O)NS(=O)(=O)c1ccc(Br)cc1 (stereo not given) | 0.62 | -0.437 | 0.65 | -0.467 | -0.883 | 0.093 | 0.0948 | -0.149 | 0.366 | 0.601
[N-]=[N+]=NCc1ccccc1C[C@@]1(C(=O)NCC(O)CO)N=C(c2ccc(OCCCO)cc2)O[C@@H]1c1ccccc1CN=[N+]=[N-] (stereo not given in full) | 1.06 | -1.73 | -0.88 | 2.11 | 0.876 | 0.0219 | 0.269 | 2.29 | 2.01 | 1.5
CN(C)CCCCNC(=O)[C@H]1C[C@H]2C(=O)N[C@@H](Cc3ccccc3)C(=O)N2[C@H]1c1ccc(O)cc1 | 1.38 | 0.506 | 1.17 | 0.561 | 0.746 | -0.0866 | -0.0243 | 0.355 | 0.945 | 1.55
COc1ccc([Si](C)(C)[C@H]2[C@H](CCn3cc([C@H](O)c4ccccc4)nn3)O[C@@]3(C(=O)N(Cc4cccc(N5CCC5=O)c4)c4ccccc43)[C@@H]2C)cc1 | -0.268 | -1.73 | 0.183 | 0.318 | 0.193 | -0.114 | 0.0278 | -0.118 | 0.412 | 0.167
Cc1ccccc1C(O)C1C=CC2C(=O)N(C)C(=O)C2N1N1CCCCC1 (stereo not given) | 1.05 | -0.18 | 0.163 | 0.8 | 0.413 | 0.0403 | 0.254 | 1.72 | 1.65 | 1.04
COC(=O)[C@@]1(Cc2ccc(OC)cc2)[C@H]2c3cc(C(=O)N(C)C)n(Cc4c(OC)[nH]cc(C)c4=O)c3C[C@H]2CN1C(=O)c1ccccc1 | -0.117 | -1.1 | 0.464 | 0.352 | -0.117 | -0.16 | -0.352 | -0.248 | 0.808 | -0.0941
NCCCCCNC(=O)[C@H]1C[C@H]2C(=O)NCC(=O)N2[C@H]1c1cccc(OCCO)c1 | 1.34 | -0.786 | 0.296 | 0.828 | 0.8 | -0.157 | 0.158 | -0.324 | 0.86 | 1.51
C#CCN(C(/C=C/c1ccccc1)CO)C(C(=O)O)c1ccccc1 (stereo not given) | -0.943 | -0.206 | 0.111 | -0.238 | -0.707 | -0.0981 | -0.2 | -0.242 | -0.58 | 0.127
[N-]=[N+]=NCc1ccccc1[C@@H]1OC(c2ccc(OCCCO)cc2)=N[C@]1(Cc1ccccc1N=[N+]=[N-])C(=O)NCc1ccccc1 | 1.33 | -1.64 | 0.374 | 1.34 | 0.12 | -0.138 | -0.221 | -0.447 | 1.4 | 0.158
COc1ccc([Si](C)(C)[C@@H]2[C@@H](CC(=O)N(CCO)Cc3ccccc3)O[C@]3(C(=O)N(C)c4ccccc43)[C@H]2C)cc1 | 0.906 | -3.95 | 0.813 | 0.773 | -0.193 | -0.0721 | 0.366 | 0.422 | 0.44 | 0.805
O=C1OCCC=C[C@H]2OC34C=CCN(Cc5ccccc5)C(=O)[C@H]3N(CCCO)C(=O)[C@@H]4C12 (stereo not given in full) | -0.786 | -0.0946 | -0.424 | -0.438 | 0.0072 | -0.164 | -0.206 | -0.0602 | 0.0647 | -0.473
CC(C)NC(=O)[C@@]1(Cc2ccccc2I)c2ccccc2C(=O)N(Cc2ccccc2)[C@H]1c1ccc(CO)cc1 | 0.997 | -1.09 | 0.337 | 0.447 | -0.726 | 0.0438 | -0.0503 | -0.422 | 0.568 | 1.4
COc1ccc([Si](C)(C)[C@H]2[C@H](CC(=O)N(CCO)Cc3ccccc3)O[C@@]3(C(=O)N(Cc4cccc(N5CCC5=O)c4)c4ccccc43)[C@@H]2C)cc1 | 0.784 | -3.85 | 0.829 | 0.64 | -0.173 | -0.1 | -0.0793 | -0.0311 | 0.059 | 1.03
COc1cc2c(cc1OC)CN(C(=O)[C@@H]1[C@H]3C(=O)O[C@H](c4ccccc4)[C@H](c4ccccc4)N3[C@H](c3ccccc3OCCO)[C@@]13C(=O)Nc1ccc(C#CCNC(N)=O)cc13)CC2 | 0.644 | -1.01 | 0.17 | 1.36 | 0.478 | 0.0744 | 0.155 | 1.12 | 1.29 | 1.9
CCOC(=O)C[C@H]1[C@H](OC(=O)c2ccccc2-c2ccccc2)[C@@H](NC(=O)c2ccc3ccccc3c2)c2cc(OCCCO)ccc2N1C(=O)c1ccc2ccccc2n1 | 1.12 | -1.08 | 0.043 | 0.0796 | -0.122 | -0.0441 | -0.214 | -0.364 | 0.4 | 0.164

Compound | composite z-score [1] | z-score [2] | composite z-score [3] | composite z-score [4] | composite z-score [5] | composite z-score [6] | composite z-score [7] | composite z-score [8] | composite z-score [9] | composite z-score [10]
CC(C)C[C@@H]1NC(=O)[C@H]2C[C@@H](C(=O)NCCCCCCNC(=O)CS)[C@@H](c3cccc(OCCO)c3)N2C1=O | 1.41 | -0.117 | 1.45 | 0.83 | -0.587 | -0.001 | -0.282 | -0.152 | 1.95 | 1.17
COCCOC(=O)N1C(=O)[C@@]2(c3cc(C#CCC(C(=O)OC)C(=O)OC)ccc31)[C@H](c1ccccc1OCCO)N1[C@H](c3ccccc3)[C@H](c3ccccc3)OC(=O)[C@H]1[C@@H]2C(=O)N1CCc2cc(OC)c(OC)cc2C1 | 1.2 | -1.79 | 0.958 | 1.54 | 0.0013 | -0.363 | -0.148 | -0.289 | 0.496 | 0.942
CCOC(=O)C1=CCC(C(C)(C)C)N(S(=O)(=O)c2ccc(C)cc2)C1 (stereo not given) | 1.46 | -2.59 | 1.37 | 0.898 | 0.197 | 0.0561 | -0.532 | 0.562 | 0.944 | 1.5
O=C1O[C@H](c2ccccc2)[C@H](c2ccccc2)N2[C@H]1[C@@H](C(=O)O)[C@]1(C(=O)Nc3ccc(C#CC4=CCCCC4)cc31)[C@H]2c1ccc(OCCO)cc1 | 1.22 | -1.69 | 0.659 | 0.447 | 0.166 | 0.055 | -0.304 | 1.17 | 1.09 | 2.81
Cc1ccc(S[C@]2(C(=O)NCC(C)C)CC(=O)N(Cc3ccccc3)[C@@H]2c2ccc(CO)cc2I)cc1 | 1.29 | -2.6 | 0.118 | 0.425 | 0.473 | -0.063 | -0.196 | -0.67 | 0.0825 | 0.545
COc1ccc(C#Cc2ccc3c(c2)[C@]2(C(=O)N3)[C@H](c3ccc(O)cc3)N3[C@H](c4ccccc4)[C@H](c4ccccc4)OC(=O)[C@H]3[C@@H]2C(=O)N2CCCCCCC2)cc1 | 1.33 | -1.01 | 1.07 | 2.7 | 1.41 | 0.754 | 2.15 | 2.75 | 4.61 | 1.83
COCCOC(=O)N1C(=O)[C@@]2(c3cc(C#CCNC(N)=O)ccc31)[C@H](c1ccccc1OCCO)N1[C@H](c3ccccc3)[C@H](c3ccccc3)OC(=O)[C@H]1[C@@H]2C(N)=O | 1.18 | -0.733 | 0.54 | 0.451 | 0.664 | 0.0253 | -0.229 | -0.314 | -0.0837 | 1.18
CC1=C2[C@@H](CCc3ccccc3)OB(O)C[C@@H]2n2c(=O)n(-c3ccccc3)c(=O)n2C1 | 0.352 | -1.23 | 0.664 | 0.177 | -0.878 | -0.096 | 0.133 | -0.198 | 0.543 | -0.027
Cc1ccc(S[C@]2(C(=O)NCc3ccccc3)CC(=O)N(Cc3ccccc3)[C@@H]2c2ccc(CO)cc2)cc1 | 1.42 | -2.1 | -0.934 | -0.344 | -0.195 | -0.0395 | -0.0977 | -0.364 | 1.2 | -0.593
CC(C)C(=C=CC[C@H](O)c1ccccc1OCCO)C[C@H](O)c1ccccn1 | 0.143 | -0.493 | 0.64 | -0.227 | -0.253 | -0.0607 | -0.2 | 0.381 | 0.94 | 1.38
O=C1OCCC=C[C@H]2OC34C=CCN(c5ccc6ccccc6c5)C(=O)[C@H]3N(CCCCCO)C(=O)[C@@H]4C12 (stereo not given in full) | 0.444 | -0.345 | -1.05 | -0.491 | -0.0432 | -0.147 | -0.0011 | 0.438 | 1.92 | -0.264
Cc1ccc(S[C@]2(C(=O)NC3CC3)CC(=O)N(C3CCCCC3)[C@@H]2c2ccc(CO)cc2I)cc1 | 1.43 | -2.79 | 0.0327 | 0.224 | 0.406 | -0.154 | -0.304 | 0.45 | -0.0758 | 0.874
CCCCCN1CC=CC23O[C@@H]4/C=C\CCCOC(=O)C4[C@H]2C(=O)N(CCCCCCO)[C@@H]3C1=O (stereo not given in full) | -0.0348 | -0.857 | -0.545 | -0.758 | -0.0227 | -0.154 | -0.0035 | -0.237 | 1.09 | -0.752
O=C1OCC=C[C@H]2OC34C=CCN(c5ccc(Cl)cc5)C(=O)[C@H]3N(CCCCCCO)C(=O)[C@@H]4[C@@H]12 (stereo not given in full) | -0.851 | -0.493 | -1.21 | -0.123 | 0.174 | -0.128 | 0.0062 | 0.46 | -0.143 | -1.34
C=CCC(OC(C)=O)[C@@H]1[C@@H](N(Cc2ccc(-c3ccccc3)cc2)C(=O)Cc2ccc(F)cc2)c2cc(OCCCO)ccc2N1C(=O)c1ccc2ccccc2n1 (stereo not given in full) | -0.689 | -0.213 | -0.456 | 0.168 | 0.72 | -0.0125 | -0.206 | -0.395 | 0.79 | 0.414
COCCOC(=O)N1C(=O)[C@@]2(c3cc(C#CCC(C(=O)OC)C(=O)OC)ccc31)[C@H](C(=O)N1CCCCCCC1)[C@H]1C(=O)O[C@H](c3ccccc3)[C@H](c3ccccc3)N1[C@@H]2c1ccc(OCCO)cc1 | 1.49 | -0.981 | 1.33 | 2.48 | 1.67 | 1.21 | 1.19 | 3.01 | 4.31 | 3.31
C=CCNC(=O)[C@H]1[C@@H]2C(=O)O[C@@H](c3ccccc3)[C@@H](c3ccccc3)N2[C@@H](c2ccc(O)cc2)[C@]12C(=O)N(C(=O)OCCOC)c1ccc(C#CCCO)cc12 | 0.889 | -0.605 | -0.166 | 0.0387 | 0.171 | -0.185 | 0.0639 | -0.332 | 1.35 | 1.25
